Compounds with a hit are over-represented: about 9.2% of the library has one in this group of screens.
USP7 inh = blocks human USP7 ubiquitin-rhodamine cleavage. Q93009. purified USP7, Ub-rhodamine cleavage fluorescence. inhibition, % at 20 µM. hit rate 0.3% among 47,000. AID 1645854
USP8 block = inhibitors of human USP8 deubiquitinase | purified USP8, Ub-rhodamine cleavage fluorescence, 30 min | inhibition, % at 20 µM | hit rate 4.2% among 47,000 | AID 1645853
UCHL1 inh = inhibitors of human UCHL1 deubiquitinase | P09936 | purified UCHL1, Ub-rhodamine cleavage fluorescence | inhibition, % at 20 µM | hit rate 0.2% among 47,000 | AID 1645859
USP10 inh = blocks human USP10 ubiquitin-rhodamine cleavage | AID 1645856 | purified USP10, Ub-rhodamine fluorescence, 60 min | inhibition, % at 20 µM | hit rate 1.1% among 47,000
Target sequence (Q14694 whole entry, looked up): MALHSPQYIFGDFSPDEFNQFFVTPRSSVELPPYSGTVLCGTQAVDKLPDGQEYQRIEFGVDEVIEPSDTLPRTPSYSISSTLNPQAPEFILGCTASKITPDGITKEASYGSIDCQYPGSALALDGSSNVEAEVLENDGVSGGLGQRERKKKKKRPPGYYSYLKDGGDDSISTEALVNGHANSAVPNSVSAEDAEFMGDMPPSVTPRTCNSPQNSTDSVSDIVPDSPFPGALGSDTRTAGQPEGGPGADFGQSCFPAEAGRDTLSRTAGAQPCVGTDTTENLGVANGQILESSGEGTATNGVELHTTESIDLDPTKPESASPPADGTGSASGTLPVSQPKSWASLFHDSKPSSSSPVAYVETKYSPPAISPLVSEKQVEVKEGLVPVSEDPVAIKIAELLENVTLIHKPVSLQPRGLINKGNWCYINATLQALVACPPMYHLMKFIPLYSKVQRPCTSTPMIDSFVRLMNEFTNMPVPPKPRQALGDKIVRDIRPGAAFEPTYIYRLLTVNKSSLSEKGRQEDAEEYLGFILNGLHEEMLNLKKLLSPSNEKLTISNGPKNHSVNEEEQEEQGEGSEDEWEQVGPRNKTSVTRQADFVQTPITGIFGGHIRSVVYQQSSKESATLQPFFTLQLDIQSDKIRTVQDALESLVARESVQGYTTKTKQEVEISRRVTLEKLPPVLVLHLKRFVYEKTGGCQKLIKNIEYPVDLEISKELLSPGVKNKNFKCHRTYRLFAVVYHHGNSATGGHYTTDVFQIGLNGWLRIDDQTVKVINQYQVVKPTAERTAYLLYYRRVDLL
OTUD3 inh = inhibitors of human OTUD3 deubiquitinase. hit rate 0.7% among 47,000. purified OTUD3, Ub-rhodamine fluorescence, 2 h. Q5T2D3. inhibition, % at 25 µM. AID 1645858
USP17 inh = blocks human USP17 ubiquitin-rhodamine cleavage | hit rate 6.5% among 47,000 | inhibition, % at 50 µM | purified USP17, Ub-rhodamine cleavage fluorescence, 3 h | AID 1645855
The depositor's hits bear a star. Rule as the data show it: active = inhibition above about 30%; inactive = the rest.

`Cc1cccc(-n2ccnc(SCC(=O)Nc3ccc(Cl)cc3F)c2=O)c1` gave USP7 inh 17, USP8 block 49*, UCHL1 inh 4, USP10 inh 22, OTUD3 inh 11 and USP17 inh 76*.
`O=C(C1CN(C(=O)CN2C(=O)COc3ccccc32)c2ccccc2O1)N1CCOCC1` (configuration not stated) gave USP7 inh -4, USP8 block 4, UCHL1 inh -2, USP10 inh -2, OTUD3 inh -4 and USP17 inh -2.
For CN(C)C(=O)c1cc2c(Cl)ccc3c2n1CCO3 the results were USP7 inh 0, USP8 block 12, UCHL1 inh 2, USP10 inh 0, OTUD3 inh 16 and USP17 inh 10.
CC(C)NC(=O)COc1ccccc1-c1nnc(-c2ccccc2)o1 was read as USP7 inh 1, USP8 block 1, UCHL1 inh 7, USP10 inh 0, OTUD3 inh 9 and USP17 inh 30.
O=C(C1CC1)N1CCCC(Cc2cc(-c3ccccc3)no2)(C(=O)O)C1 (configuration not stated) was read as USP7 inh 3, USP8 block 0, UCHL1 inh -2, USP10 inh -3, OTUD3 inh 9 and USP17 inh 1.
`CCN1CCN(c2ncc(C(=O)N3CCN(c4ccccc4F)CC3)c(C)n2)CC1` gave USP7 inh 0, USP8 block -10, UCHL1 inh 0, USP10 inh -1, OTUD3 inh -11 and USP17 inh -8.
Screening CN(C)C=Nc1c(C#N)cnn1-c1ccc([N+](=O)[O-])cc1 returned USP7 inh 0, USP8 block -10, UCHL1 inh 3, USP10 inh 5, OTUD3 inh -1 and USP17 inh 17.
For Cc1cc(N2CCC(O)(c3ccc(F)cc3)CC2)n2nc(-c3nccn3C)cc2n1 the results were USP7 inh -8, USP8 block -27, UCHL1 inh -4, USP10 inh -1, OTUD3 inh -33 and USP17 inh -4.
For COc1ccccc1-c1nc2c3c(ncn2n1)Oc1c(c(C)nn1-c1ccccc1)C3c1cccnc1 (configuration not stated) the results were USP7 inh 1, USP8 block -2, UCHL1 inh 0, USP10 inh -2, OTUD3 inh 2 and USP17 inh 54*.
Cc1ccc(-c2nn(-c3ccccc3)c3[nH]c(=O)c(CNCc4ccccc4)cc23)cc1 was read as USP7 inh -32, USP8 block 56*, UCHL1 inh -51, USP10 inh -13, OTUD3 inh -66 and USP17 inh -68.
Screening Cc1cccc(CNC(=O)C2CCCN(S(=O)(=O)N3CCCCC3)C2)c1 (configuration not stated) returned USP7 inh 4, USP8 block 32*, UCHL1 inh 5, USP10 inh -1 and OTUD3 inh 19.
For Cn1c(=O)[nH]c2cc(-c3noc(C4CC(=O)N(c5ccccc5)C4)n3)ccc21 (configuration not stated) the results were USP7 inh 0, USP8 block -14, UCHL1 inh -3, USP10 inh 9, OTUD3 inh -3 and USP17 inh 32*.
`COc1ccccc1NC(=O)C1CN(c2nc3ccccc3s2)C1` gave USP7 inh -8, USP8 block -3, UCHL1 inh 1, USP10 inh 1, OTUD3 inh -1 and USP17 inh 38*.
O=C(CC(c1ccc(F)cc1)n1cccc1)Nc1ccc(Cl)cc1 (configuration not stated) was read as USP7 inh -82, USP8 block -9, UCHL1 inh 6, USP10 inh 13, OTUD3 inh 13 and USP17 inh 18.
Screening Cc1cc(=O)sc2c1c(C)nn2-c1ccccc1 returned USP7 inh -125, USP8 block 3, UCHL1 inh 0, USP10 inh 2, OTUD3 inh 19 and USP17 inh 31*.
For O=C(Nc1ccc(N2CCOCC2)cc1)c1ccc(-c2ccc(N3CCCC3)nn2)cc1 the results were USP7 inh -4, USP8 block 23, UCHL1 inh -10, USP10 inh -11, OTUD3 inh 0 and USP17 inh 51*.
O=C(COc1ccccc1-c1nnc(-c2ccccc2)o1)NCc1ccccc1Cl was read as USP7 inh 3, USP8 block -47, UCHL1 inh 0, USP10 inh 1, OTUD3 inh 0 and USP17 inh -6.
Cc1ccccc1OCC(=O)Nc1ccc(O)c(-c2nc3ccccc3o2)c1 was read as USP7 inh 3, USP8 block -21, UCHL1 inh -8, USP10 inh -3, OTUD3 inh -41 and USP17 inh -17.
For CCN1CCCC1CN(Cc1cc2cc(OC)ccc2[nH]c1=O)C(=O)NCc1ccccc1 (configuration not stated) the results were USP7 inh -21, USP8 block -32, UCHL1 inh -9, USP10 inh -7, OTUD3 inh -24 and USP17 inh 53*.
Screening O=C(COc1ccc(Cl)cc1)NCc1nnc(SCC(=O)N2CCc3ccccc32)o1 returned USP7 inh 5, USP8 block 22, UCHL1 inh 1, USP10 inh 8, OTUD3 inh 9 and USP17 inh 24.
O=C(CCn1cnc2ccccc2c1=O)Nc1ccc(Cl)cc1 was read as USP7 inh -2, USP8 block 18, UCHL1 inh 6, USP10 inh 1, OTUD3 inh 7 and USP17 inh 40*.
Screening CCC(C)[C@H](NC(=O)[C@@H]1Cc2c([nH]c3ccccc23)C2c3ccccc3C(=O)N21)C(=O)NCCc1cccc(F)c1 (some centres not stated) returned USP7 inh -1, USP8 block 2, UCHL1 inh -3, USP10 inh -10, OTUD3 inh -8 and USP17 inh -16.
`Cc1cccc(C(=O)N2CCc3cc(-c4nc(NC(=O)C5(c6ccc(Cl)cc6)CCC5)sc4C)ccc32)c1` gave USP7 inh 15, USP8 block 33*, UCHL1 inh -1, USP10 inh 21, OTUD3 inh -7 and USP17 inh 26.
Screening COc1ccc(OC)c(NC(=O)Cn2c(=O)n(CC3CCC(C(=O)NCCc4ccccc4)CC3)c(=O)c3ccccc32)c1 (configuration not stated) returned USP7 inh 9, USP8 block 22, UCHL1 inh 0, USP10 inh 29, OTUD3 inh 93* and USP17 inh 39*.
Screening O=C(Nc1ccc(F)cc1)C1CCCN(S(=O)(=O)N2CCCCCC2)C1 (configuration not stated) returned USP7 inh -16, USP8 block 6, UCHL1 inh 3, USP10 inh 2, OTUD3 inh 2 and USP17 inh -9.
Cc1noc(C)c1CNc1ccc(Cl)cc1 was read as USP7 inh -11, USP8 block 39*, UCHL1 inh 2, USP10 inh 6, OTUD3 inh 3 and USP17 inh 7.
COc1ccc(CCn2c(-c3ccccc3C)nc3c(c(=O)c4ccccc4n3C)c2=O)cc1OC was read as USP7 inh 5, USP8 block -58, UCHL1 inh 7, USP10 inh 2, OTUD3 inh 0 and USP17 inh 1.

Bioassay records (PubChem)
